Screening results: PubChem, National Center for Advancing Translational Sciences (NCATS)
Compounds with a hit are over-represented: about 21% of the library has one in this group of screens.
Shiga inhibitor: inhibitors of Shiga toxin in Vero cells | Vero cells, Shiga toxin protein synthesis inhibition reporter | AID 2315 | hit rate 9.2% among 290,000 | inhibition, % at 38.7 µM; in the data active = inhibition mostly above about 28%, no sharp cut-off; inactive = mostly below about 43%; also: 0% is about no effect
Cycloheximide cs: affects cycloheximide protein synthesis inhibition readout, counter-screen. hit rate 12% among 300,000. max response, %. cell reporter, cycloheximide protein synthesis inhibition counterscreen; in the data active = max response mostly above about 13%, no sharp cut-off; inactive = mostly below about 14%; also: read at 38.3 µM for the half of the compounds with a filed dose; 0% is about no effect
Pf growth 48h: P. falciparum growth inhibition at 48 hours (one generation). Potency, µM (top dose mostly 28.7 µM), for the others: at the highest dose activity change, negative = inhibition, actives largely listed as inhibitors. hit rate 5.9% among 310,000. AID 504832. P. falciparum luciferase growth in erythrocytes, 48 h; also: potency is read from the fitted curve at half-maximal effect; % is scaled to controls: 0 for no effect and ±100 for the full control effect
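Erythrocytes infected with P. falciparum carrying an integrated firefly luciferase reporter (2% hematocrit, 0.1% parasitemia final) were exposed to compounds in RPMI 1640 with 0.5% Albumax at 37 C, 5% CO2. Growth inhibition was scored as reduced luminescence.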
FBPA Giardia inh: Giardia lamblia aldolase inhibition. A8B2U2. purified Giardia FBPA. Potency, µM (doses to about 59.6 µM), for the others: top-dose activity, negative = inhibition, most hits filed as inhibitors. hit rate 0.71% among 290,000. AID 2451; also: potency is read from the fitted curve at half-maximal effect; % is scaled to controls: 0 for no effect and ±100 for the full control effect; nearly all actives have a fitted effect of over 55% in size
Target sequence (A8B2U2 whole entry, looked up): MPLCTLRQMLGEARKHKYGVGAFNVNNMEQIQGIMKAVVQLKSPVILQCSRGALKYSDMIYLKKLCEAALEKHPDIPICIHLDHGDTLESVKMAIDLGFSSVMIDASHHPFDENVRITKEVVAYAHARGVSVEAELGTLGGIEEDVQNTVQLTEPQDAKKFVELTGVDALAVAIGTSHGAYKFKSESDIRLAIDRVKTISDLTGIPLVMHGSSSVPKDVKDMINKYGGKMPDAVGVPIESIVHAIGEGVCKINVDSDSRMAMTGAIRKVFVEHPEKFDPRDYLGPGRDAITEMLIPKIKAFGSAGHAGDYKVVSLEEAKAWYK
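40 nM FBPA preincubated 10 min at RT with compound (up to 57.5 uM final), then substrate plus GAPDH/TPI/NAD/arsenate coupling and diaphorase/resazurin added. Fluorescence read after 20 min at RT, 525/598 nm.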
NS1 function inh: influenza NS1 inhibition; AID 2326; hit rate 0.4% among 270,000; Potency, µM (highest dose often 46.1 µM), for inactives: top-dose activity, positive = more growth; calls by dose curve; also: potency is read from the fitted curve at half-maximal effect; actives are rising curves; nearly all actives have a fitted effect of over 50% in size
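Growth recovery, yeast-based: influenza A NS1 expressed in S. cerevisiae causes slow growth, and suppressors are detected by OD600. The parent strain without NS1 is used as positive control.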
Pf growth 96h: P. falciparum growth inhibition at 96 hours; hit rate 6.9% among 320,000; Potency, µM (titrated, usually from 28.7 µM), for inactives: at the highest dose activity change, negative = inhibition, usual class: inhibitors; P. falciparum luciferase reporter growth, 96 h; also: potency is read from the fitted curve at half-maximal effect; % is scaled to controls: 0 for no effect and ±100 for the full control effect
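P. falciparum expressing integrated firefly luciferase, in erythrocytes at 2% hematocrit, 0.05% parasitemia, incubated with compounds 96 h at 37 C, 5% CO2. Growth inhibition read as loss of luminescence; two-generation exposure targets delayed-death apicoplast inhibitors.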
Active calls of the source: *; i = inactive; ? = inconclusive; / = no result given; + = active, no number; [ ] = another dose, or the depositor's remark. Unless noted, calls follow the shape of the dose curve; as a rule, active = well fitted curve in the direction sought with a large enough effect; inconclusive = small, poorly fitted or top-dose-only effect, or another doubt; inactive = no such curve, though single readings can be large; an effect the other way counts as inactive or inconclusive.

SMILES	Shiga inhibitor	Cycloheximide cs	Pf growth 48h	FBPA Giardia inh	NS1 function inh	Pf growth 96h
O=C(NCc1ccc2c(c1)OCO2)C1CC(=O)N(CCc2ccc(F)cc2)C1 (stereo not given)	-6	-6	-5%	5%	7%	0%
Cc1cc(N2CCOCC2)nc2ccccc12	49*	15*	35%	-8%	0%	?
O=C(NC(Cc1ccccc1)C(=O)O)C1CCCCC1 (stereo not given)	-11	-5	3%	1%	0%	10µM*
COc1ccc(/C=C2/CCc3ccccc3C2=O)cc1OC	74*	74*	95%	10%	-18%	?
COc1ccccc1N1CCN(C(=O)CCc2nnc3ccc(N4CCC(C)CC4)nn23)CC1	-8	-2	10µM*	2%	-11%	-19%
C1=Nc2c(Nc3ccccc3)ncnc2Oc2ccccc21	13	-3	29%	3%	-18%	13µM*
c1csc(-c2nn3c(-c4ccncc4)nnc3s2)c1	12	-2	6%	0%	?	?
CCCc1[nH]n(-c2ccc([N+](=O)[O-])cc2)c(=O)c1C=NCCN1CCNCC1	-6	-2	19%	0%	2%	4%
Cc1cccc(C(=O)Nc2cccc3cccnc23)c1	70*	45*	97%	-7%	-65%	180%
Cc1ccc(C(=O)N2CCOCC2)cc1S(=O)(=O)N1CCCCC1	-2	-3	-5%	/	8%	?
O=C(Nc1ccc(F)c(Cl)c1)Nc1ccc(Cl)cn1	14	-1	3%	4%	0%	28%
CCCc1cc(=O)oc2cc(C)cc(OCC(=O)N3CCC(C(=O)O)CC3)c12	-7	-2	-1%	-17%	-3%	36%
O=C(CNC(=O)c1cccs1)c1ccc(Br)cc1	109*	39*	124%	-1%	-7%	0%
CCCCn1c(N)c(N(CCOC)C(=O)C2CCN(C(=O)c3ccc(F)cc3)CC2)c(=O)[nH]c1=O	/	/	6%	/	/	-1%
CCOC(=O)c1c(CSc2ccsc2)n(C)c2cc(Br)c(O)c(CN(C)C)c12	0	-3	?	-6%	17%	?
Cc1ccccc1NC(=O)c1ccc2nc(N3CCOCC3)sc2c1	38*	28*	-5%	-3%	-17%	?
COc1ccc(NCc2ccc([N+](=O)[O-])s2)cc1	31	21*	?	-22%	-29%	5%
N#C/C(=N\Nc1ccccc1)C(=N)N1CCCCCC1	71*	38*	199%	-18%	-5%	479%
O=C(Nc1ccccc1)c1ccc(CSc2ccccn2)cc1	63*	36*	276%	4%	28%	304%
Cn1c(=O)c(NC2CCCCC2)c2c3c(cccc31)C(=O)c1ccccc1-2	-4	-1	13µM*	3%	-6%	0%
O=C(NCc1ccco1)c1ccc2nc3sc4c(c3c(=O)n2c1)CCCC4	99*	60*	-72%	-20%	-3%	1.9µM*
O=C(CN1C(=O)S/C(=C\c2ccccc2)C1=O)NC1CCS(=O)(=O)C1 (stereo not given)	10	1	26%	/	4%	0%
C=CCOc1c(OC)cc(Cl)cc1C1NC(=O)NC(C)=C1C(C)=O (stereo not given)	5	-1	-18%	7%	-4%	3.3µM*
O=S(=O)(Nc1nc2ccccc2nc1N1CCN(CCO)CC1)c1cc(F)ccc1F	/	/	-7%	/	/	?
CC(C)(C)C(=O)Nc1ccccc1C(=O)OCC(=O)c1ccc2c(c1)OCCO2	78*	69*	-3%	-3%	-13%	-20%
SMILES	Shiga inhibitor	Cycloheximide cs	Pf growth 48h	FBPA Giardia inh	NS1 function inh	Pf growth 96h
CCOC(=O)CSc1nc2sc(C)c(C)c2c(=O)n1C	0	-4	-13%	0%	-10%	-11%
CC(=O)Nc1sc(N/N=C\c2ccccc2)nc1-c1cccs1	+	31*	?	-19%	-7%	?
Cc1ccc(-c2cc(C(=O)N3CCN(c4ccccc4O)CC3)c3ccccc3n2)cc1	/	/	3.3µM*	/	/	?
CCN1CCN(S(=O)(=O)c2ccc(Cl)c(C(=O)NCc3ccco3)c2)CC1	/	/	-14%	/	/	11%
COCC(=O)N1CCC2(CCN(Cc3ccccc3OC)CC2)CC1	/	/	/	0%	/	/
COc1ccc(OCc2cc(C(=O)N(C)Cc3cnccn3)no2)c(Cl)c1	78*	46*	69%	-2%	-1%	?
CCOC(=O)c1c(NC(=O)Nc2ccc(F)cc2)sc2c1CCN(C)C2	-8	-1	8.3µM*	-10%	2%	?
O=C(Nc1ccncc1)C1CCN(S(=O)(=O)c2ccccc2C(F)(F)F)CC1	-12	4	?	/	17%	3.3µM*
Cc1nn(-c2ccccc2)c(Cl)c1/C=N/NC(=O)C1COc2ccccc2O1 (stereo not given)	-7	1	10%	1%	2%	39%
COC(=O)C1=C(C)NC(=O)NC1c1ccc(-c2ccccc2Cl)o1 (stereo not given)	-21	5	-3%	-2%	/	3.7µM*
Cc1ccc(NC(=O)CCNC(=O)c2ccc([N+](=O)[O-])cc2)cc1S(=O)(=O)N(C)C	29	4	-27%	1%	/	?
CCC(=O)c1ccc(OCC(=O)Nc2cc(S(=O)(=O)N3CCCCC3)ccc2N2CCN(CC)CC2)cc1	/	/	?	/	/	9.3µM*
CC(=O)NC(c1ccco1)c1cc(Cl)c2ccc(N3CCCCC3)nc2c1O (stereo not given)	/	/	-26%	/	/	-23%
CC[C@H](C)[C@H](NC(=O)[C@H](CCC(=O)O)NC(=O)[C@@H](N)CO)C(=O)N[C@@H](CCC(N)=O)C(=O)N[C@@H](CC(C)C)C(=O)N[C@@H](CCSC)C(=O)N[C@@H](Cc1cnc[nH]1)C(=O)N[C@@H](CC(N)=O)C(=O)N[C@@H](CC(C)C)C(=O)NCC(=O)N[C@@H](CCCCN)C(=O)N[C@@H](Cc1cnc[nH]1)C(=O)N[C@@H](CC(C)C)C(=O)N[C@@H](CC(N)=O)C(=O)N[C@@H](CO)C(=O)N[C@@H](CCSC)C(=O)N[C@@H](CCC(=O)O)C(=O)N[C@@H](CCCNC(=N)N)C(=O)N[C@H](C(=O)N[C@@H](CCC(=O)O)C(=O)N[C@@H](Cc1c[nH]c2ccccc12)C(=O)N[C@@H](CC(C)C)C(=O)N[C@@H](CCCNC(=N)N)C(=O)N[C@@H](CCCCN)C(=O)N[C@@H](CCCCN)C(=O)N[C@@H](CC(C)C)C(=O)N[C@@H](CCC(N)=O)C(=O)N[C@@H](CC(=O)O)C(=O)N[C@H](C(=O)N[C@@H](Cc1cnc[nH]1)C(=O)N[C@@H](CC(N)=O)C(=O)N[C@@H](Cc1ccccc1)C(=O)O)C(C)C)C(C)C	-5	-8	/	-10%	/	/
COc1ccc(CC(=O)NC(c2ccccc2)c2ccc(C)cc2)c(OC)c1 (stereo not given)	-6	18	10µM*	9%	-3%	?
O=C(CCNC(=O)c1ccc([N+](=O)[O-])cc1)NCCc1ccccc1	21	10	26%	3%	9%	10%
O=C(O)[C@@H]1[C@@H](C(=O)Nc2ncccn2)[C@@H]2C=C[C@@H]1O2	/	/	/	/	-3%	/
Cc1cc(C)cc(OCCCCn2cncn2)c1	-4	1	0%	-4%	-4%	36%
COc1ccc(OCC(=O)Nc2cccc(S(=O)(=O)N(C)c3ccccc3)c2)c([N+](=O)[O-])c1	/	/	-13%	/	/	-7%
CCCCC(=O)Nc1ccc(NC(=O)CCCC)nc1	63	13*	13%	2%	-1%	-11%
COC(=O)c1ccccc1NC(=O)c1ccc2c(c1)OCCO2	29	-1	4%	-2%	-99%	?
O=C(COC(=O)c1ccc2c(c1)C(=O)N(CCc1ccccc1)C2=O)Nc1ccc(OC(F)F)cc1	32	6	2%	-1%	7%	10%
Cc1cccc(NC(=O)c2nc[nH]c2C(=O)N2CCN(C(=O)OC(C)(C)C)CC2)c1	/	/	0%	/	/	?
COCc1ccc(CN2CCC(n3nccc3NC(=O)CCCc3ccccc3)CC2)o1	-9	16	7%	16%	-12%	13%
COc1ccc(CNS(=O)(=O)c2ccc(F)c(C(=O)Nc3ccccc3OC)c2)cc1	-11	-4	-6%	0%	/	2.3µM*
COc1ccc(C(=O)Nc2ccccc2C(=O)Nc2ccc(C(=O)O)cc2)cc1	35	11*	39%	-18%	-3%	-80%
CCN1CCc2c(sc(NC(=O)c3ccc(S(=O)(=O)N(CC)c4ccccc4)cc3)c2C(N)=O)C1	18	7	?	/	13%	13µM*
